# Rows were chosen to be rich in hits. Some 3.9% of all compounds tested hit in one or more screens of this group.
# TROY NFkB inh = inhibitors of TROY-driven NF-kB signaling, primary screen, Q293 LMP1-TROYcd cells, NF-kB luciferase, uHTS; Q293 LMP1-TROYcd NF-kB luciferase reporter, 4 h; inhibition, % at 10 µM; actives 0.98% (n = 360,000); AID 1347056, 2019;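 active means compounds whose plate-normalised and pattern-corrected inhibition of the luciferase reporter signal at the single screening dose is 50% or more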
# CF NFkB inh = inhibitors of PAF-induced NF-kB signaling, primary screen, cell-based, GFP fluorescence, uHTS. actives 0.86% (n = 360,000). KKLEB NF-kB-GFP reporter, GFP fluorescence overnight. inhibition, % at 5 µM. AID 588850, 2011;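 active means at least 50% inhibition at 5 µM, scaled per plate between neutral and stimulator controls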;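 further: PAF is a Pseudomonas aeruginosa culture filtrate used as stimulus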
# TWEAK Fn14 block = inhibitors of TWEAK-Fn14 signaling, primary screen, luciferase reporter cells, uHTS | TWEAK-stimulated Fn14 reporter cells, luciferase luminescence, 8 h | inhibition, % at 10 µM | actives 2% (n = 360,000) | AID 1159606, 2016; in the data active means inhibition above about 50%
# Peg3 prom inh = Peg3 promoter-driven luciferase inhibitors, primary screen, cell-based, HeLa, luciferase luminescence; HeLa PEG-Prom luciferase reporter, overnight; inhibition, % at 20 µM; actives 1.7% (n = 360,000);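 active means inhibition of at least 50% at 20 µM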
# KKLEB tox = cytotoxicity in KKLEB CF airway cells, primary screen, cytotoxicity control for CF NF-kB inhibitor project, cell-based, uHTS, fluorescence assay plates. actives 0.36% (n = 360,000). KKLEB CF airway cells viability, ATPlite luminescence, overnight; hits give low values; cells stimulated with P. aeruginosa culture filtrate. activity change (cytotoxicity), % at 5 µM;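 active means corrected activity change at or below -50% at 5 µM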
# HIF-2a inh = HIF-2a reporter inhibitors, primary screen, luminescence, 786-0 RCC cells. actives 0.72% (n = 360,000). 786-0 RCC cells HIF-2a reporter, luciferase luminescence, overnight. inhibition, % at 18.8 µM;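 active means inhibition of the luminescence signal of 40% or more relative to plate controls, in a single-dose primary screen at 18.75 µM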
# Numbers stand for hits; 0 = inactive; ! = a repeat was not active.
SMILES,TROY NFkB inh,CF NFkB inh,TWEAK Fn14 block,Peg3 prom inh,KKLEB tox,HIF-2a inh
Cc1cc(NC(=O)CCS(=O)(=O)c2nc(-c3ccccc3)cc(C(F)(F)F)n2)no1,56,76,54,106,0,65
O=C(C[C@@H]1C/C=C\CC[C@@H](Cc2ccc(F)cc2)C(=O)OC[C@@H]2CCCN2C1=O)NCCO,0,0,0,0,0,0
COc1ccc(N(CC(=O)Nc2cc(Cl)ccc2OC)S(=O)(=O)c2c(C)noc2C)cc1,0,0,0,0,0,0
O=C1NC2CCCCC2C(=O)N1OS(=O)(=O)c1ccccc1 (configuration not stated),0,0,0,50.9,0,0
CSc1nc2ccc(NC(=O)c3ccc(F)c(F)c3)cc2s1,0,0,0,0,0,0
O=C(CSc1nc2ccccc2s1)NNC(=O)Nc1ccc(Cl)c(Cl)c1,0,0,0,0,0,0
Cc1ccc(/C=N/NC(=O)CSc2nc3ccccc3c(=O)n2-c2ccccc2C)s1,0,0,0,51,0,0
NS(=O)(=O)c1ccc(-c2ccc(/C=N/Nc3ccc(C(=O)O)cc3)o2)cc1,0,0,50,0,0,0
Nc1ccccc1SC(CC(=O)c1ccccc1)c1ccccc1 (configuration not stated),0,0,0,0,0,0
N#CCC(=O)NN=C1CCCCCCCCCCC1,0,0,0,0,0,0
COC(=O)c1sccc1N/N=C/c1cccc(Oc2ccccc2)c1,71,0,53,0,0,0
CCCCCCNC(=O)Cc1ccc(Br)cc1,0,0,0,0,0,0
COc1ccc(C(=O)N/N=C\c2coc3ccc(C)cc3c2=O)cc1,0,0,54,0,0,0
O=C(c1cc(COc2cccc3cnccc23)on1)N1CCC(c2ccccc2Cl)C1 (configuration not stated),54,0,0,0,0,0
N#Cc1c(-c2ccc(Br)cc2)cc(-c2cccnc2)nc1N,0,0,0,0,0,0
O=[N+]([O-])c1ccc(C=Nc2ccc(Cl)c([N+](=O)[O-])c2)s1,0,0,0,81,0,0
CCOc1ccc(S(=O)(=O)N(C(=O)c2ccco2)c2cc3sc(=O)oc3c3ccccc23)cc1,0,52,0,0,0,0
COc1ccc(OCC(=O)Nc2ccc3c(c2)nc(CCN2CCN(C)CC2)n3C)cc1,0,0,0,0,0,0
CCCOc1ccc(-c2nnc(-c3ccncc3)o2)cc1,0,0,0,0,-52.7,0
CCCCCc1cc(=O)oc2c(C(CCN3CCCC(C)C3)c3ccc(OC)cc3)c(OC)cc(OC)c12 (configuration not stated),0,0,0,96,0,0
CC(C)CN1CCN(Cc2ccc(Oc3ncccn3)cc2)CC1CCO (configuration not stated),0,0,0,0,0,0
CN(C)CCNC(=O)c1cccc2nc3c(ccc4ccccc43)nc12,0,0,0,98.3,0,0
NC1=C(Cl)C(=O)c2ccc(S(N)(=O)=O)cc2C1=O,85.7,88.8,107.7,110.3,-94.9,96.7
C#CCOCCOCCOCCNc1nc(N2CCN(C(=O)CCCCCCCCCCNC(=O)[C@H](CCCCN)n3cc(CCO)nn3)CC2)nc(N2CCN(C(=O)CCCCCCCCCCNC(=O)[C@@H]([C@H](C)O)n3cc(C)nn3)CC2)n1,0,0,0,0,0,0
Cc1nnc(SCc2cnc(-c3ccc(C(C)C)cc3)s2)n1C,0,0,0,0,-65.4,0
O=c1[nH][nH]c(=O)c2nc(Nc3ccccc3)ncc12,0,0,0,0,0,0
COC(=O)c1cn[nH]c1NC(=S)Nc1ccc(C)cc1Cl,73,0,66,0,0,0
CCCCC(CC)CN1CN(CC(CC)CCCC)CC(C)(N)C1 (configuration not stated),0,0,0,103,0,0
N#Cc1nc(Cl)c(Cl)c(NN)c1Cl,61.9,0,0,0,0,0
